ERp5 block = inhibitors of human ERp5. ERp5 insulin aggregation, absorbance 650 nm, 90 min. Q15084. inhibition, % at 9.99 µM. 350,000 compounds, 0.05% hits;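 active means mean replicate inhibition above about 25%, with every replicate also reaching it, limit read from the data, passing the limit was not always enough; inconclusive means only one of those two criteria met; inactive means neither criterion met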
Target sequence (Q15084 whole entry, looked up): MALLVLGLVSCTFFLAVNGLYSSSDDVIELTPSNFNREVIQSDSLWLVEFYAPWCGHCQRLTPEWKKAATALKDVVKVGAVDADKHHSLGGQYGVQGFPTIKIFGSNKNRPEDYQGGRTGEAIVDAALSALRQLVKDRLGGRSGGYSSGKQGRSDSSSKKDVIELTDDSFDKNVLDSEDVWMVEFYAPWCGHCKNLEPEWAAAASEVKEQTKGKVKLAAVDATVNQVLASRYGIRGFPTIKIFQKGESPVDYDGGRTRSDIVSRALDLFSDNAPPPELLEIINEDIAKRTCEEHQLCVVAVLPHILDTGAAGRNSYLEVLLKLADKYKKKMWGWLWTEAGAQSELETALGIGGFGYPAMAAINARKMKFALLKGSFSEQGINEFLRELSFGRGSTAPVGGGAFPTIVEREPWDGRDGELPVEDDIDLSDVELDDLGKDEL
PvdQ inh = blocks Pseudomonas aeruginosa PvdQ acylase activity | AID 488965 | purified PvdQ acylase, fluorescence plate reader | 340,000 compounds, 0.063% hits | inhibition, % at 10 µM; in the data active means inhibition above about 30%, passing the limit was not always enough; inconclusive means no clear call, values can overlap the other calls;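 further: 0% = vehicle neutral wells and 100% = reference inhibitor wells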
N-glyco inh = N-linked glycosylation inhibition; reporter increase, % at 12.5 µM; D54 ERlucT glycosylation luciferase reporter, 24 h; percent of 100 nM tunicamycin response; 360,000 compounds, 0.23% hits; AID 588692;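 active means mean luciferase reporter signal, scaled so untreated is 0 and the glycosylation-blocking control 100, at or above a set limit in every replicate; inconclusive means mean reaches the limit but not every replicate does; inactive means mean below the limit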;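 further: luciferase carries N-glycosylation sites so blocking glycosylation raises the light; 0% = median of neutral control wells and 100% = median of 100 nM tunicamycin wells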
Vif inh = HIV Vif inhibition; AID 602346; HEK293T cells, Vif self-association by quenched fluorescence, imaging, 24 h; inhibition, % at 7.49 µM; 340,000 compounds, 0.35% hits; in the data active means inhibition above about 50%, passing the limit was not always enough; inconclusive means no clear call, values can overlap the other calls; inactive means below about 31%
PDI turbidity = inhibitors of human protein disulfide isomerase. PDI insulin aggregation turbidity, A650, 90 min. inhibition, % at 10 µM. 350,000 compounds, 0.052% hits. AID 588391;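 active means mean inhibition across replicates of 30% or more, whatever share of single replicates reach that level; inconclusive means mean inhibition below 30% while every single replicate reaches 30%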
* = called active by the depositor; i = inactive; u = inconclusive; x = no result given; ! = a repeat was not active. Hits are enriched below; roughly 0.56% of the tested compounds scored in any of these assays.

SMILES	ERp5 block	PvdQ inh	N-glyco inh	Vif inh	PDI turbidity
CC(C)CC(=O)N1CCN(S(=O)(=O)c2ccc(Cl)cc2)CC1	3	-10	-1	3	1
COc1ccc(-c2oc(=O)c3cc(OC)c(OC)cc3c2/C=C/c2ccc(OC(C)=O)cc2)cc1	0	-11	0	15	-2
COc1ccccc1OCC(=O)Nc1ccc(S(=O)(=O)N2CCCC2)cc1	2	-5	-2	76*	8
Oc1[nH]c(N=C2N=c3ccccc3=N2)c2ccccc12	3	-17	117*	i	5
COc1ccc(C=C(c2nc3ccccc3s2)c2nc3ccccc3s2)cc1O	x	-2	29*	-1	-3
CCCN(C)C[C@@H]1OCCCC[C@H](C)Oc2ccc(NC(=O)CCCN(C)C)cc2C(=O)N([C@H](C)CO)C[C@@H]1C	-3	x	x	x	x
COc1cc(C=C(c2nc3ccccc3s2)c2nc3ccccc3s2)ccc1O	2	-6	5	-13	7
Cn1cc(-c2cnc3c(NC=O)cc(-c4cccc(C(F)(F)F)c4)cn23)cn1	0	x	4	-25	3
CC1(C)CNC(=O)c2sc(NC(=O)CN3CCOCC3)nc2C1	x	-12	2	8	-14
COc1ccc(CN(C)C[C@H]2Oc3ccc(NC(=O)c4ccncc4)cc3CC(=O)N([C@H](C)CO)C[C@@H]2C)cc1	-5	x	x	x	x
Brc1ccc(-c2nnc(-c3ccco3)o2)cc1	x	90*	-3	-6	-1
COCC(=O)Nc1ccc2c(c1)OC[C@@H](C)N(CC1CCCCC1)C[C@H](C)[C@H](OC)CN(C)C2=O	-2	x	x	x	x
Cn1c(-c2ccccc2)c(/C=N/NC(=O)c2ccc(O)cc2)c2ccccc21	-8	-13	54*	18	-2
C=C(NC(=O)C(=C)NC(=O)c1csc(C2=NC3c4csc(n4)C4NC(=O)c5csc(n5)C(C(C)(O)C(C)O)NC(=O)C5CSC(=N5)/C(=C/C)NC(=O)C(C(C)O)NC(=O)c5csc(n5)C3(CC2)NC(=O)C(C)NC(=O)C(=C)NC(=O)C(=C)NC(=O)C(C(C)C)NC2C=Cc3c(C(C)O)cc(nc3C2O)C(=O)OC4C)n1)C(N)=O (stereo not drawn)	-2	5	-6	176*	-6
Cc1ccc(C)c(-c2nnc(NC(=O)c3ccc([N+](=O)[O-])o3)o2)c1	2	0	5	-8	-12
C#CCOCCOCCOCCNc1nc(N2CCN(C(=O)[C@H](CCCCN)n3cc([C@@H](N)CC(C)C)nn3)CC2)nc(N2CCN(C(=O)[C@H](Cc3cc4ccccc4[nH]3)n3cc([C@@H](N)Cc4ccc(O)cc4)nn3)CC2)n1	x	-13	-1	-8	35*
COc1ccc2nc(C)cc(Nc3ccc(C)cc3)c2c1	2	-9	4	6	2
COc1cccc(-c2cc(NC=O)c3ncc(-c4cc(OC)c(OC)c(OC)c4)n3c2)c1	-1	x	18	77*	7
CC(=O)c1cccc(Nc2c3c(nc4ccccc24)CCC3)c1	1	-1	51*	-10	-85
COc1cccc(/C=C/C(=O)N2CCN(c3n[nH]c(=O)[nH]c3=O)CC2)c1OC	1	-11	2	1	-3
CSc1nc2ncc(C(=O)O)c(N)n2n1	4	-12	4	51*	6
CCn1ncc(/C=C/C(=O)c2ccccc2)c1C	x	-15	-12	-5	0
Cc1ccc(S(=O)(=O)N[C@@H](Cc2ccccc2)C(=O)N2CCC(C(=O)N[C@@H](CCC(N)=O)C(=O)O)CC2)cc1	8	-5	1	59*	13
N#CCC(CNc1ncc(C(F)(F)F)cc1Cl)OC(=O)c1cccc([N+](=O)[O-])c1 (stereo not drawn)	x	-8	29*	-5	5
COc1ccccc1S(=O)(=O)N1C[C@H](O)COC[C@H]2O[C@@H](CC(=O)O)CC[C@@H]21	36*	x	x	x	x
SMILES	ERp5 block	PvdQ inh	N-glyco inh	Vif inh	PDI turbidity
Oc1cccc(Nc2nc(O)c(/C=C3\C=Nc4ccccc43)s2)c1	3	-9	0	57*	-4
CCCN(CCC)c1ccc(CC(=O)NC(C)Cc2ccccc2)cc1 (stereo not drawn)	2	2	0	4	17
CCC(C)N(C(=O)COC(=O)/C=C/c1ccc(O)c(OC)c1)C1CCS(=O)(=O)C1 (stereo not drawn)	x	8	1	0	16
O=C(Nc1cccc(-c2cn3cccnc3n2)c1)c1ccc(Br)o1	1	-30	3	81*	10
CCCCSc1nn[nH]n1	4	7	1	52*	1
O=C(COc1ccc(S(=O)(=O)N2CCOCC2)cc1)NC1CC1	2	-4	1	52*	-1
O=C(Nc1nc(-c2cccs2)cs1)c1ccc(Cl)s1	9	10	-7	-9	-5
C=CCn1c(SCc2nc3cc(C(=O)OC)ccc3c(=O)[nH]2)nc2sc(CC)cc2c1=O	-4	-8	3	3	1
C=CCC(=O)OCCCCCCOc1ccc(C(=O)O)cc1	x	-13	2	-5	-2
COc1ccc(OC)c(Nc2nc(-c3c(C)nc4ncccn34)cs2)c1	2	-7	42*	-11	4
CC1=C(C(N)=O)C(c2cccnc2)n2nc(-c3cccc(C)c3)nc2N1 (stereo not drawn)	x	-6	0	3	-5
CN(C)S(=O)(=O)n1cc(/C=C(\NC(=O)c2ccccc2)C(=O)NCCN2CCOCC2)c2ccccc21	-5	-1	4	6	-4
CC(=NO)C1CCC2C3CCC4=CC(=NO)CCC4(C)C3C(=O)CC12C (stereo not drawn)	-4	-13	-5	-4	37*
Cc1ccnc(NC(=O)CCCOc2cc(=O)n(C)c3ccccc23)c1	-2	-17	26*!	97*	-9
Cc1cc(=O)oc2c(C)c(OC(C)C(=O)NCCCN3CCCC3=O)ccc12 (stereo not drawn)	-17	-13	1	6	-2
O=C(NCCSc1ccccn1)c1ccc(Cl)cc1	-1	-2	-14	-4	11
CCCNC(=O)c1ccc(SCC(=O)N(CC)CC)c([N+](=O)[O-])c1	-1	-9	0	65*	7
O=C(Nc1cccc(-c2cn3cccnc3n2)c1)c1ccco1	-2	-6	0	-2	-6
Cc1cccc(N/C=C(\[N+](=O)[O-])S(=O)(=O)c2ccccc2)c1C	-2	-25	0	-8	-5
Cc1ccc2c(c1)C1CN(C)CCC1N2S(=O)(=O)c1ccc(C#N)cc1 (stereo not drawn)	-5	-2	0	55*	-10
OC(c1cccc(Cl)c1)c1nccc2ccccc12 (stereo not drawn)	-2	35*	-1	19	-72
Cc1nnc(N/N=C/c2ccccc2F)n1N	2	-19	6	59*	-2
CN(C)CCNC(=O)c1cccc2nc3c(ccc4ccccc43)nc12	3	-11	56*	-9	8
CCCC(=O)NC(NC(=S)Nc1ccc(S(N)(=O)=O)cc1)C(Cl)(Cl)Cl (stereo not drawn)	x	-9	0	1	0
Cc1cc(NC(=O)CSc2nc(-c3ccc(Cl)cc3)cs2)no1	-4	-15	-1	-4	7

Screening results: PubChem, Broad Institute
